According to article PMC7862700, “An all-to-all approach to the identification of sequence-specific readers for epigenetic DNA modifications on cytosine”:

What was measured:
Test in all cases: DAPPL (digital affinity profiling via proximity ligation, sequencing); 10 mM Tris-HCl pH 7.5, 50 mM NaCl, 1 mM DTT, 4% glycerol, room temperature, 30 min; GST-TFs on glutathione beads, 16-mer random dsDNA library, 0.1% formaldehyde crosslink after washing; high values mean tight binding
Settings in all cases: protein: recombinant; tags: N-terminal GST; dsDNA, one strand shown
ELK1 = biological target: T1, ELK1 (Homo sapiens, UniProt P19419 1-428)
T1 sequence: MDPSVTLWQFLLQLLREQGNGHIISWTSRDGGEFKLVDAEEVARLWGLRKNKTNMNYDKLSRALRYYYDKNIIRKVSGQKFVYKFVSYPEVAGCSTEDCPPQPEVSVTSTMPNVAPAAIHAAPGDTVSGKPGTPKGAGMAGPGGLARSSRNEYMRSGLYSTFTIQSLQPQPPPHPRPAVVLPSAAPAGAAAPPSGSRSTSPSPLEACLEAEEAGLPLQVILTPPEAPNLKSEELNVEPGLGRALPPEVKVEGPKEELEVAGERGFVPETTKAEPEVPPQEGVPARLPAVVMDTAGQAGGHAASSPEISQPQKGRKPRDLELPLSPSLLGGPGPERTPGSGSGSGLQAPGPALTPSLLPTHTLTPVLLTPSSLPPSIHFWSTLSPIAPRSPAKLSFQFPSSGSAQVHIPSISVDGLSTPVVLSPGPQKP
Procedure, shortened: (§1)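 Sequencing on an Illumina NextSeq500 followed washing, crosslinking with 0.1% formaldehyde, proximity ligation (BsaI/T4 ligase, 1 h, 37 °C) and PCR amplification of pools that had been incubated for 30 min at room temperature with 200 nmole of a random double-stranded 16-mer DNA library in Tris/NaCl/DTT/glycerol buffer. Each pool held DNA-barcoded human transcription factors, expressed in yeast as GST fusions and captured on glutathione beads, plus a tag-only sample. Binding signal is a hexamer's read frequency for a factor divided by its frequency in the tag-only sample.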

GABPA = biological target: T2, GABPA (Homo sapiens, UniProt Q06546 1-454)
T2 sequence: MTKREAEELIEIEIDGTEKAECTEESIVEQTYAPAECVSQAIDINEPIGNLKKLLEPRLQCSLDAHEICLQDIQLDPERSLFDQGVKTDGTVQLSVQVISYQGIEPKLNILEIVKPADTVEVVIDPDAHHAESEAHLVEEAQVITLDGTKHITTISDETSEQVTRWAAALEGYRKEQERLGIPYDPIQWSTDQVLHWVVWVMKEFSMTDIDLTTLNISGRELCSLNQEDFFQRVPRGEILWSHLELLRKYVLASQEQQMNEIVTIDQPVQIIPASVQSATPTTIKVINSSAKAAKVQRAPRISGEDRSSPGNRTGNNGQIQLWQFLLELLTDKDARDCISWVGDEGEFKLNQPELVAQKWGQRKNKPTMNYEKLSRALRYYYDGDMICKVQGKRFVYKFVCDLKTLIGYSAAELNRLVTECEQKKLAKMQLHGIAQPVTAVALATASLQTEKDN
Procedure, shortened: as §1

ERG = biological target: T3, ERG (Homo sapiens, UniProt P11308 1-479)
T3 sequence: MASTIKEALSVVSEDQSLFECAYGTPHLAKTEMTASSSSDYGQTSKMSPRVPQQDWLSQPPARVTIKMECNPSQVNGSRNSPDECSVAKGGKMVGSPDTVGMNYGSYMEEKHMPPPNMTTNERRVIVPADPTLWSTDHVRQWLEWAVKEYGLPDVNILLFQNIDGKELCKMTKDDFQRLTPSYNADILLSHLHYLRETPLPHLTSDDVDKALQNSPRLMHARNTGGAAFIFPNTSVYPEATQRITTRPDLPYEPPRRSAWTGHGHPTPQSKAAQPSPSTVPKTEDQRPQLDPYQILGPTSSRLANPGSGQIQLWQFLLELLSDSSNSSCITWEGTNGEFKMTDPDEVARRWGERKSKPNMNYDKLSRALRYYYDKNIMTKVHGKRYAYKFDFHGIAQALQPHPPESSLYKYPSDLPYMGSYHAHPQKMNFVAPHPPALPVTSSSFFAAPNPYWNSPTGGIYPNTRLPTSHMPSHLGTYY
Procedure, shortened: as §1

ELF1 = ELF1 (Homo sapiens, UniProt P32519 1-619)
Sequence of ELF1 (P32519 whole entry): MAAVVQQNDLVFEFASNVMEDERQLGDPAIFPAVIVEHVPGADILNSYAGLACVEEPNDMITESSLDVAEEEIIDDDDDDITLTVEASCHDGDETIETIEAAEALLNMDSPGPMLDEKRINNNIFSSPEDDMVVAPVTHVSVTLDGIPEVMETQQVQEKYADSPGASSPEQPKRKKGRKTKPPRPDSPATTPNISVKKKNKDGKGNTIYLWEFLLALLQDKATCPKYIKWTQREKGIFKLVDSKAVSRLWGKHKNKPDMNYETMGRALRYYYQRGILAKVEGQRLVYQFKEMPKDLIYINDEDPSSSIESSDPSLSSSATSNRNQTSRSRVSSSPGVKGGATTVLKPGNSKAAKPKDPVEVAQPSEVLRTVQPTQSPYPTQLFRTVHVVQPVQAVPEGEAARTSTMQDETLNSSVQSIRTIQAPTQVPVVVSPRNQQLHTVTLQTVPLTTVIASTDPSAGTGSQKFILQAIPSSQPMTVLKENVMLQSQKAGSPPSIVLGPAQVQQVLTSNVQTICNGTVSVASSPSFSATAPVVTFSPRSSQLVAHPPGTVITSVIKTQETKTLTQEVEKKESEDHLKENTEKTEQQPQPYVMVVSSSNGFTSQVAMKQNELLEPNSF
Procedure, shortened: as §1

EHF = biological target: T4, EHF (Homo sapiens, UniProt Q9NZC4 1-300)
T4 sequence: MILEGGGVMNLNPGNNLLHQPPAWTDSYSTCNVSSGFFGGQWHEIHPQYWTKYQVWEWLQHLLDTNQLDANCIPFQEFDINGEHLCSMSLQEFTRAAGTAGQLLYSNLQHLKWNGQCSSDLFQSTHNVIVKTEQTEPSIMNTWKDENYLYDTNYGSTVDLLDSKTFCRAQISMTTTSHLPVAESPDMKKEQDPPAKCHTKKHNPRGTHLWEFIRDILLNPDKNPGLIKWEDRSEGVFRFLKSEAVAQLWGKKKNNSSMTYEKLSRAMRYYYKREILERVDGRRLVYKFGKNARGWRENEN
Procedure, shortened: as §1

FEV = biological target: T5, FEV (Homo sapiens, UniProt Q99581 1-238)
T5 sequence: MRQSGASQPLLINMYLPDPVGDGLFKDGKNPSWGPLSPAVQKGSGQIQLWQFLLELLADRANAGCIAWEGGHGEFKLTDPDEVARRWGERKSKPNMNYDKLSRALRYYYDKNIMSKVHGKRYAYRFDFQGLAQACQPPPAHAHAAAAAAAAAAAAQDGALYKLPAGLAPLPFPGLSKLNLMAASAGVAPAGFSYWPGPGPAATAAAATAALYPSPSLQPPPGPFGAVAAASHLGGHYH
Procedure, shortened: as §1

ETV5 = ETV5 (Homo sapiens, UniProt P41161 1-510)
Sequence of ETV5 (P41161 whole entry): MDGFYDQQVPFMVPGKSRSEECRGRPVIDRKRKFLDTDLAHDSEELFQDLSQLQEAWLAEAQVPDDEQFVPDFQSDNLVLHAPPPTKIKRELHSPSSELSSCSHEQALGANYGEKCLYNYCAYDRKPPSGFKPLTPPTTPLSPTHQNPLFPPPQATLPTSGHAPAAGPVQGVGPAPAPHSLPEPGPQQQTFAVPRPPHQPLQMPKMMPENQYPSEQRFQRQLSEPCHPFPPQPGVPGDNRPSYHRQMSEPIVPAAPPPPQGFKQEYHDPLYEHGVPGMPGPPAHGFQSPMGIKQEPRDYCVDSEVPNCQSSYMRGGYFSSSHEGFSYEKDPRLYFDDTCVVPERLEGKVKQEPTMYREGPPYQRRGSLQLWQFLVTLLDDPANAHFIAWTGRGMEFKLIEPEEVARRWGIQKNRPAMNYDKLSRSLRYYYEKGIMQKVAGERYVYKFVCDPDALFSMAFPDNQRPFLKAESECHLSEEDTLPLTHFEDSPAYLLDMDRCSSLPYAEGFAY
Procedure, shortened: as §1

ELF4 = ELF4 (Homo sapiens, UniProt Q99607 1-663)
Sequence of ELF4 (Q99607 whole entry): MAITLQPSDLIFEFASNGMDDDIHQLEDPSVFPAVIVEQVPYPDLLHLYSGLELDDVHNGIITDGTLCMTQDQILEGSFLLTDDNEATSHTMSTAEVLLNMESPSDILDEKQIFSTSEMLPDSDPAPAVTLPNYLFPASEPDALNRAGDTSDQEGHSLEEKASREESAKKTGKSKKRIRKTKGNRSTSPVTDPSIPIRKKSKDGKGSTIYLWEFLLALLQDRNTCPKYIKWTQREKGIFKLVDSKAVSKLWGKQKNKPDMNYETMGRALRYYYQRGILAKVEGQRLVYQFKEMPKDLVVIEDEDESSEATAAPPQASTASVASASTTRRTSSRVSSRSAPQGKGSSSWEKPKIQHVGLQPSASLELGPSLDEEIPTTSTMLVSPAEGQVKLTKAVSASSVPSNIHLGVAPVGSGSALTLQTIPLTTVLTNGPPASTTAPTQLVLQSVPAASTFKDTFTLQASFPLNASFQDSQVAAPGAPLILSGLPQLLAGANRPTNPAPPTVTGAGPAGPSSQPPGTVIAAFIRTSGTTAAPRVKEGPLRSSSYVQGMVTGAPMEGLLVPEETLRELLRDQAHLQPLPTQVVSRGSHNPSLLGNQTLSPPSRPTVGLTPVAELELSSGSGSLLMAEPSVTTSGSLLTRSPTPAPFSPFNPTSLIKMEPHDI
Procedure, shortened: as §1

ELK4 = biological target: T6, ELK4 (Homo sapiens, UniProt P28324-2 1-405)
T6 sequence: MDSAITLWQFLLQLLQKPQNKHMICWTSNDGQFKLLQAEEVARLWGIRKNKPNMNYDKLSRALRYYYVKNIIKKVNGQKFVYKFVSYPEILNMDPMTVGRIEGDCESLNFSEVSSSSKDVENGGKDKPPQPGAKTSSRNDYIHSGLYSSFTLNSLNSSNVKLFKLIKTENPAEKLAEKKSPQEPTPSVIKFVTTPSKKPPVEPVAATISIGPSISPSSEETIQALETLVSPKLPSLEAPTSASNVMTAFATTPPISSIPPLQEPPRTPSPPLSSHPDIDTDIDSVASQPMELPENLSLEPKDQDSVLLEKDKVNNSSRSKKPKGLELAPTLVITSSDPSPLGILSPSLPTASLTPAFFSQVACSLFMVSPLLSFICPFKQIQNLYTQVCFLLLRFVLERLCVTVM
Procedure, shortened: as §1

ETV2 = biological target: T7, ETV2 (Homo sapiens, UniProt O00321 1-342)
T7 sequence: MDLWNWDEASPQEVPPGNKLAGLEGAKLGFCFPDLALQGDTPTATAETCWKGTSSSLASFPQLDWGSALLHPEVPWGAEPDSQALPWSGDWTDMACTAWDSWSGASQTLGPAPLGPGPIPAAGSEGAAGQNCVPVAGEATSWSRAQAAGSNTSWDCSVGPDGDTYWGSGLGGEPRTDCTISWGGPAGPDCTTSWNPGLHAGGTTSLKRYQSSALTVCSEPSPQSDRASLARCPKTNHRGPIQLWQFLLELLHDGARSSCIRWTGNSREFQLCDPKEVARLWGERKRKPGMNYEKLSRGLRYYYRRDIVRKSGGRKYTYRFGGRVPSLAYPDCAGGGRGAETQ
Procedure, shortened: as §1

ETV1 = ETV1 (Homo sapiens, UniProt P50549 1-477)
Sequence of ETV1 (P50549 whole entry): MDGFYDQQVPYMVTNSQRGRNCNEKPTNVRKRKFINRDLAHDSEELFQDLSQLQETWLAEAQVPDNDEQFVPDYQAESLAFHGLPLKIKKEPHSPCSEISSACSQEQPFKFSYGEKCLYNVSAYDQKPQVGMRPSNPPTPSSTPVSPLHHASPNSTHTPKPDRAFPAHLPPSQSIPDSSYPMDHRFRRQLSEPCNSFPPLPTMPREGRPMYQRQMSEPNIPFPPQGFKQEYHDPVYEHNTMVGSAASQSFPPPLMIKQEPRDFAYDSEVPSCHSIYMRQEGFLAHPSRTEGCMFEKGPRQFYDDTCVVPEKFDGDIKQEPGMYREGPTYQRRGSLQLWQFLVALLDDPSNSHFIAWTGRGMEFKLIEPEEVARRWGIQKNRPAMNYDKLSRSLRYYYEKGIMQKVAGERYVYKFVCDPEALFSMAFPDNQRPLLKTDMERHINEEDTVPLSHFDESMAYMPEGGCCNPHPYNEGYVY
Procedure, shortened: as §1

ERF = biological target: T8, ERF (Homo sapiens, UniProt P50548 1-548)
T8 sequence: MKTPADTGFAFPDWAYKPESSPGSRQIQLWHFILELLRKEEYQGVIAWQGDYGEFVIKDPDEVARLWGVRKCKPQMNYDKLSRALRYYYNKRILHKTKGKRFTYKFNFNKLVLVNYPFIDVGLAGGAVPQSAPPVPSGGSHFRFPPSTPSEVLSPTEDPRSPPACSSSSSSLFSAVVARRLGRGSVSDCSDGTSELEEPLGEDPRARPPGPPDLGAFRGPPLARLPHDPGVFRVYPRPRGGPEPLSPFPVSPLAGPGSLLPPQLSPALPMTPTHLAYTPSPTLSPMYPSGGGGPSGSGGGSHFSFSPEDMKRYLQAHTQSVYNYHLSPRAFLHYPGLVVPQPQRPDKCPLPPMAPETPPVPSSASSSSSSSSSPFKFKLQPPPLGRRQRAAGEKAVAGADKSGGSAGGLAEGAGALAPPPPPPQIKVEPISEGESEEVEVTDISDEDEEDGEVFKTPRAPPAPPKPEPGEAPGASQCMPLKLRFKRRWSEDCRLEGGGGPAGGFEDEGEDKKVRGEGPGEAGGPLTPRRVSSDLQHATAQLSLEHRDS
Procedure, shortened: as §1

ETV3L = biological target: T9, ETV3L (Homo sapiens, UniProt Q6ZN32 1-361)
T9 sequence: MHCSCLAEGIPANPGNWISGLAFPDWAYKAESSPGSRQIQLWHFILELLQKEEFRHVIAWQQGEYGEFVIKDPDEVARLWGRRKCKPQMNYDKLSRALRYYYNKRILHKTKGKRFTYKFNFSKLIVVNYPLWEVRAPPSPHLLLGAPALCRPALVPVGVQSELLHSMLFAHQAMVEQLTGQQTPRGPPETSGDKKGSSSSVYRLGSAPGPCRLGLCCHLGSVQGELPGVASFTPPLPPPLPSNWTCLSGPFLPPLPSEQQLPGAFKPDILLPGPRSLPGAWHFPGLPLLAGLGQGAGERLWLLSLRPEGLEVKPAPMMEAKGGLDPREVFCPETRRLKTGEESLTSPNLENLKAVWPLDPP
Procedure, shortened: as §1

ETS2 = biological target: T10, ETS2 (Homo sapiens, UniProt P15036 1-469)
T10 sequence: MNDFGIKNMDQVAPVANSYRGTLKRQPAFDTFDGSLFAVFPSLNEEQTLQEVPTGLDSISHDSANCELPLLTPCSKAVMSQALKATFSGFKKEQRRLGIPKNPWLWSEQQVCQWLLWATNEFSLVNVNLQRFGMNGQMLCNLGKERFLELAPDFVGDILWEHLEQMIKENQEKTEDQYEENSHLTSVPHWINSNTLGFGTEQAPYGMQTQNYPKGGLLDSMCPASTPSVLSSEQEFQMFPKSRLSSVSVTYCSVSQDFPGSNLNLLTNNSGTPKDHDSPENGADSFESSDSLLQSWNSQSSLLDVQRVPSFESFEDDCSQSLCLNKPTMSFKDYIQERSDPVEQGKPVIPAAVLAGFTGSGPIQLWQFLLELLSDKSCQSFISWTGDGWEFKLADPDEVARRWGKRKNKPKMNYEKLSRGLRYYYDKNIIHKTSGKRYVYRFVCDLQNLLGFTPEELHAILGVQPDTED
Procedure, shortened: as §1

SPDEF = biological target: T11, SPDEF (Homo sapiens, UniProt O95238 1-335)
T11 sequence: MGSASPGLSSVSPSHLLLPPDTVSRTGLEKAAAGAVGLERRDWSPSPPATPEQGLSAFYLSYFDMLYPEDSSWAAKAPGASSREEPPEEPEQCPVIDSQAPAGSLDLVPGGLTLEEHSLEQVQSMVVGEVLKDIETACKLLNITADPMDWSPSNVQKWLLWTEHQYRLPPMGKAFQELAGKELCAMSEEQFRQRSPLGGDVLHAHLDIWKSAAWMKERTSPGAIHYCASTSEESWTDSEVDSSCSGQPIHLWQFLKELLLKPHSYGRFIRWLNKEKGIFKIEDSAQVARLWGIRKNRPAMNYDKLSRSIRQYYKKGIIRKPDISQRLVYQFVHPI
Procedure, shortened: as §1

ETV7 = biological target: T12, ETV7 (Homo sapiens, UniProt Q9Y603 1-341)
T12 sequence: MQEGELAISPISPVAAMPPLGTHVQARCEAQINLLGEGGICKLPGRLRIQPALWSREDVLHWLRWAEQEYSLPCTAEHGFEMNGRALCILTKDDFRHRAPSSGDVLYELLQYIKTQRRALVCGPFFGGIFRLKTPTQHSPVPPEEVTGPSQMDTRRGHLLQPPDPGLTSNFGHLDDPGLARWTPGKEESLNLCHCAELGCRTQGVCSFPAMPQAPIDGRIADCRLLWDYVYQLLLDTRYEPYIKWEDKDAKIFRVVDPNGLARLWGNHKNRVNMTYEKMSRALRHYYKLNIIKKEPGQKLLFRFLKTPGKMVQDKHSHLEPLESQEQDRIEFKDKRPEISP
Procedure, shortened: as §1

ETV3 = biological target: T13, ETV3 (Homo sapiens, UniProt P41162-2 1-143)
T13 sequence: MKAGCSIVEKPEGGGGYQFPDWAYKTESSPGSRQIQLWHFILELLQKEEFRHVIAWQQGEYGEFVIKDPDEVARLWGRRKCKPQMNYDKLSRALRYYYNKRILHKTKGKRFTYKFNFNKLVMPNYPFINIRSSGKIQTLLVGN
Procedure, shortened: as §1

ETV6 = ETV6 (Homo sapiens, UniProt P41212 1-452)
Sequence of ETV6 (P41212 whole entry): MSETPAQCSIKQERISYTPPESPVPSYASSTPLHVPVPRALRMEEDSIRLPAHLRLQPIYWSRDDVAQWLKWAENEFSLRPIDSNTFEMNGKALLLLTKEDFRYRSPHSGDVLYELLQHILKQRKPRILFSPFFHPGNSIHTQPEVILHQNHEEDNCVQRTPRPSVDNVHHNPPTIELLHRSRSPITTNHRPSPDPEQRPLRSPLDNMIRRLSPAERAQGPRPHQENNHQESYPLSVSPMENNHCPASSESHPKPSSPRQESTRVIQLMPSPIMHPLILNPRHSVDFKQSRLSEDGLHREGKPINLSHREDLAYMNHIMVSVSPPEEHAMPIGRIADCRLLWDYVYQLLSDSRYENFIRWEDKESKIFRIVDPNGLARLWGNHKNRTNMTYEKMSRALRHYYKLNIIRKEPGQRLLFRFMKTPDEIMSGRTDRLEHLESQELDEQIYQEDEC
Procedure, shortened: as §1

Sequence: AAGGGC
- binding signal (ELK1): 1.02 fold enrichment (6-mer frequency, TF over GST control)
- binding signal (GABPA): 1.1 fold enrichment (6-mer frequency, TF over GST control)
- binding signal (ERG): 1.06 fold enrichment (6-mer frequency, TF over GST control)
- binding signal (ELF1): 1.06 fold enrichment (6-mer frequency, TF over GST control)
- binding signal (EHF): 1.01 fold enrichment (6-mer frequency, TF over GST control)
- binding signal (FEV): 1.02 fold enrichment (6-mer frequency, TF over GST control)
- binding signal (ETV5): 1.06 fold enrichment (6-mer frequency, TF over GST control)
- binding signal (ELF4): 1.01 fold enrichment (6-mer frequency, TF over GST control)
- binding signal (ELK4): 1.13 fold enrichment (6-mer frequency, TF over GST control)
- binding signal (ETV2): 1.06 fold enrichment (6-mer frequency, TF over GST control)
- binding signal (ETV1): 1.05 fold enrichment (6-mer frequency, TF over GST control)
- binding signal (ERF): 1.06 fold enrichment (6-mer frequency, TF over GST control)
- binding signal (ETV3L): 1.05 fold enrichment (6-mer frequency, TF over GST control)
- binding signal (ETS2): 1.1 fold enrichment (6-mer frequency, TF over GST control)
- binding signal (SPDEF): 1.07 fold enrichment (6-mer frequency, TF over GST control)
- binding signal (ETV7): 1.05 fold enrichment (6-mer frequency, TF over GST control)
- binding signal (ETV3): 1.07 fold enrichment (6-mer frequency, TF over GST control)
- binding signal (ETV6): 1.04 fold enrichment (6-mer frequency, TF over GST control)
